Assay outcomes: PubChem BioAssay, National Center for Advancing Translational Sciences (NCATS)
DT40 TDP1 no CPT – qHTS for Inhibitors of human tyrosyl-DNA phosphodiesterase 1 (TDP1): qHTS in cells in absence of CPT | DT40 Tdp1-/- hTDP1 cells, no CPT, ATP luminescence, 48 h | Potency, µM (highest dose often 46.2 µM), inactives show at the highest dose activity change, negative = growth inhibition, hits mostly inhibitors | 420,000 tested, 15% active | AID 686978, 2013; note: potency is the fitted concentration of half-maximal effect; nearly all actives have a fitted effect of over 55% in size
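Compound effects on proliferation are scored in DT40 Tdp1-/-;hTDP1 cells in the absence of CPT. ATP levels (CellTiter-Glo luminescence) are recorded after a ≥48 hr, 37 °C incubation.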
HT1080-NT tox – kills 2HG-producing HT-1080-NT fibrosarcoma cells | Potency, µM (titrated, usually from 46.1 µM), for inactives: top-dose activity, negative = less viability, usual class: cytotoxic | AID 686970 | 360,000 tested, 1.6% active | HT-1080-NT fibrosarcoma viability, CellTiter-Glo ATP luminescence, 48 h;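 note: NT is the 2HG producing partner of a matched IDH1 knockdown line; potency is the fitted concentration of half-maximal effect; 0% = DMSO-treated cells and -100% = media-only wells without cells; nearly all actives have a fitted effect of over 55% in size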
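Compounds were tested in concentration-response format on HT-1080-NT cells for 48 hours at 37 degrees C. Cell viability came from CellTiter-Glo luminescence; curves were classified by r2, response magnitude and activity.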
HT1080 IDH1KD tx – toxicity to HT-1080 IDH1 knockdown cells (counter line). 360,000 tested, 2% active. Potency, µM (doses to about 46.1 µM), for inactives: at the highest dose activity, negative = toxicity, actives largely listed as cytotoxic. HT-1080 IDH1 knockdown viability, ATP luminescence, 48 h. AID 686971;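 note: potency is the fitted concentration of half-maximal effect; 0% = DMSO wells and -100% = cell-free medium wells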
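Assay cells: HT-1080 with IDH1 knockdown, 750 per well, RPMI/5% FBS. Exposure: 48 h at 37 °C following 2 h pre-incubation. Read: CellTiter-Glo luminescence; fitted concentration-response, curve class assigned.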
IL1B secr inh – blocks inflammasome-driven IL-1 beta release; activity change, % at 57.5 µM; 360,000 tested, 4.7% active; AID 743279; THP-1 LPS/ATP IL-1B secretion, AlphaLISA, 16 h; stronger effect = lower value; in the data active = activity change below about -50%; inconclusive = mostly about -30% to -49%
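Secreted IL-1B measured by AlphaLISA bead assay after 16 h compound exposure of THP-1 cells; compounds (final up to 57.5 uM) added 1 h before LPS (250 ng/mL) and ATP (1.25 mM) stimulation; lower signal means less secretion.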
TDP1 cell CPT – DT40-hTDP1 cell growth loss with CPT; chicken DT40 Tdp1-/-;hTDP1 cells + 20 nM CPT, ATP luminescence, 48 h; Potency, µM (top dose mostly 46.2 µM), inactives show at the highest dose activity change, negative = growth inhibition, hits mostly inhibitors; 420,000 tested, 12% active; AID 686979; note: potency is the fitted concentration of half-maximal effect; nearly all actives have a fitted effect of over 55% in size
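Cell growth measured by CellTiter-Glo luminescence after a minimum 48 h, 37 C compound exposure with 20 nM CPT in Tdp1-knockout DT40 cells stably expressing hTDP1, seeded 400/well; qHTS titration format.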
* marks the source's active call; other numbers are inactive results; ? = inconclusive; . = no result given; [ ] = another dose, or the depositor's remark. Sampled rows, rich in hits. Any-hit rate of the full collection: about 19%. Unless noted, calls come from the whole dose curve; as a rule, active = well fitted curve in the direction sought with a large enough effect; inconclusive = small, poorly fitted or top-dose-only effect, or another doubt; inactive = no such curve, though single readings can be large; an effect the other way counts as inactive or inconclusive. Unless noted, % is set by controls: 0 for no effect and ±100 for the full control effect.

SMILES | DT40 TDP1 no CPT | HT1080-NT tox | HT1080 IDH1KD tx | IL1B secr inh | TDP1 cell CPT
O=C(NNC(=S)NC1CCCCC1)c1ccc(Cl)s1 | 15µM* | -4% | -23% | -12 | -24%
C=C1SC(=Nc2c(C)cc(C)cc2C)N(C(=O)c2sc3ccccc3c2Cl)C12CCCCC2 | 21µM* | 3% | 10% | -9 | ?
CN(C)c1ccc(/C=C(/NC(=O)c2ccccc2Cl)C(=O)NCCN2CCOCC2)cc1 | -6% | 0% | -6% | -16 | 5%
CN(C)C(=O)COC(=O)c1ccccc1OCC(=O)Nc1ccc(SC(F)F)cc1 | 9.2µM* | ? | 23% | -21 | ?
COc1cccc(CN(C)Cc2cc(=O)oc3c(C)c(C)ccc23)c1 | ? | -22% | -21% | 14 | 13µM*
CS(=O)(=O)N(CC(=O)N1CCC(C(N)=O)CC1)c1cc(C(F)(F)F)ccc1Cl | -4% | 10% | 3% | -14 | 0%
CCOC(=O)CNC(=S)N(Cc1ccc(C)cc1)Cc1ccc(C)o1 | ? | 0% | -4% | -55* | ?
CC(=O)Oc1c(C)c2c3c(c1OC(C)=O)[C@@H](C)CC[C@@H]3[C@@H](C)C[C@H]2C=C(C)C | ? | -5% | -9% | -10 | ?
CCN(CC)P(=O)(Nc1ccccc1Br)c1ccc(N(C)C)cc1NC(=O)c1ccco1 (stereo not given) | 23µM* | 18% | -4% | -7 | 29µM*
O=c1[nH]c2ccc(Cl)cc2c(-c2ccccc2)c1CN1CCOCC1 | 21µM* | ? | ? | -5 | ?
CCCCc1ccccc1NC(=S)NC1CCCC1 | 18µM* | -17% | -12% | -7 | ?
Cn1cc(CN2CCc3ccccc3C2)c2ccccc21 | ? | -5% | ? | -16 | 9.2µM*
Cc1noc(C)c1C(=O)N1CCC2(CCCN(Cc3ccccc3)C2)CC1 | -7% | . | . | . | 4%
CCOc1ccccc1NC(=O)CSc1nc(-c2cccs2)cc(C(F)(F)F)n1 | -28% | . | . | . | -5%
N#CCCn1c(=O)c(-c2ccc(F)cc2)nc2cnc(N3CCOCC3)nc21 | 10% | . | . | . | 6%
Cc1nn(Cc2c(Cl)cccc2Cl)c(C)c1NC(=O)c1cn(-c2ccccc2)nc1-c1ccccc1 | 4.6µM* | 3.7µM* | 4.1µM* | 28 | 6.5µM*
O=C(OCCCc1cc2ccccc2c(=O)o1)c1ccc2c(c1)OCO2 | ? | -1% | -1% | 38 | -10%
COCCCNC(=O)CN(c1cc(OC)ccc1OC)S(=O)(=O)c1ccccc1 | -9% | 7% | 16% | 7 | 0%
O=C(COC(=O)COc1ccc(Br)cc1)NCc1ccccc1 | 1% | 1%[9.24 µM] | 11% | 17 | 5%
CC(=O)c1cnn(-c2ccc(Cl)cc2)c1C | -17% | 27% | 21% | 9 | -2%
COc1ccc(CNC(=O)C[C@H]2C[C@H](C(=O)N3CCCCC3)[C@@]3(CCc4ccccc4)c4[nH]c5ccc(Cl)cc5c4CCN3C2=O)cc1OC | 10µM* | 3% | 1% | -16 | 10µM*
COc1cccc(NC(=O)c2cc3c(=O)n(Cc4cccnc4)ccc3nc2C)c1 | -30% | . | . | . | 3%
O=C(C(=O)N1CCCc2ccccc21)N1CCCc2ccccc21 | ? | -7% | 17% | 39 | 7%
COc1cc(/C=N/NC(=O)C2(O)c3ccccc3-c3ccccc32)ccc1O | 4% | -5% | -3% | 9 | -7%
CC(=O)OCC1OC(Sc2cccc3cccnc23)C(OC(C)=O)C(OC(C)=O)C1OC(C)=O (stereo not given) | ? | ? | -17% | -97* | ?
CC(=O)c1cccc(NC(=O)C2CCN(S(=O)(=O)c3ccc(C)cc3)CC2)c1 | -29% | -5% | 0%[9.24 µM] | -13 | 2%
Cc1cnc(-n2ncc(C(=O)N[C@H]3CCCCNC3=O)c2C2CC2)nc1-c1cccs1 | -18% | . | . | . | -22%
CCCCCCCNC(=O)C1(CC2CC(c3ccccc3)=NO2)CCNCC1 (stereo not given) | 16µM* | ? | -9% | ? | ?
